About 83,000 compounds went through this panel and 20% of them were active in at least one assay; those are over-represented in the sample as a whole.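 Cell lines were cultured in 96-well plates, exposed to a single compound concentration, and assessed for percent growth 48 hours later.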 Values without a mark were called inactive. Calls of active or inactive are those of the source. Rule for the calls: active = growth percent below 10; inactive = the rest.
Tests used:
Test in all cases: NCI-60 one-dose screen, 48 h (100 = growth as untreated, 0 = no growth, -100 = all killed)
Settings in all cases: 10 µM unless noted
[1] = tested on: NCI-H23 lung
[2] = tested on: NCI-H226 lung
[3] = tested on: NCI-H322M lung
[4] = tested on: HOP-62 NSCLC
[5] = tested on: NCI-H460 lung
[6] = tested on: HOP-92 NSCLC
[7] = tested on: NCI-H522 lung
[8] = tested on: A549/ATCC NSCLC
[9] = tested on: 786-0 renal
[10] = tested on: COLO 205 colon

SMILES	growth [1]	growth [2]	growth [3]	growth [4]	growth [5]	growth [6]	growth [7]	growth [8]	growth [9]	growth [10]
O=C(N/N=C/c1ccc(Oc2ccccc2)cc1)c1cnn2c1NC(c1ccccc1)C2 (stereo not given)	61.2%	89.2%	32.2%	33.6%	1.16% (active)	74.2%	51.3%	8.65% (active)	41%	51.6%
O=C(/C(=C/c1ccc([N+](=O)[O-])cc1)SCc1ccc(F)cc1)c1ccc(F)cc1	74.8%	86.9%	85.9%	93.6%	90.7%	90.2%	52.2%	91.4%	78.7%	94.7%
COc1cc2c(cc1OC)C(=O)/C(=C/c1cc(C)c(O)c(C)c1)S2	39.2%	55.7%	50.4%	39.4%	18.5%	88.6%	-7.24% (active)	36.9%	39.6%	104%
COc1ccc2c(c1)oc1c(C)c3c(c(C)c12)C(=O)N(N)C3=O	50.4%	-11.6% (active)	32.3%	14.8%	8% (active)	29%	49.5%	24.1%	-39.6% (active)	39.5%
O=C1Nc2ccccc2/C1=C\c1c(-c2ccccc2)nc2ccccn12	8.45% (active)	57.6%	70.1%	41.3%	24.3%	66.6%	22.3%	47.1%	58.7%	31%
C=C1C(=O)O[C@H]2[C@H]1CC/C(CNC(=O)/C=C/c1cccc(OC)c1)=C\CC[C@@]1(C)O[C@@H]21	64.4%	73.6%	72.6%	68.7%	76%	-31.7% (active)	-69.4% (active)	47.2%	-59.2% (active)	-56.5% (active)
COc1ccccc1/C=C1\Oc2cc(OCCN3CCCC3)ccc2C1=O	82.8%	85.3%	99.8%	96.4%	84.6%	59.5%	89.8%	95.3%	82.5%	95.4%
CCc1c(Cl)nc(N)nc1Nc1ccc(C)c(C)c1	96.9%	83.5%	110%	92.7%	80.7%	112%	81.9%	99.3%	101%	106%
COc1ccc2[nH]c(O)c(/C=c3/cc4c(c(-c5ccc(F)cc5)n3)=Nc3ccccc3-4)c2c1	67.9%	76.3%	94%	95.5%	41.5%	66.7%	68.5%	75.8%	97.6%	96.6%
CC1(C)c2[nH]c3ccccc3c2C[C@]2(C)[C@H]3C(=O)C=C4[C@@H]5C[C@@](C)(C(N)=O)CC[C@]5(C)CC[C@@]4(C)[C@]3(C)CC[C@@H]12	72.5%	73.2%	66.4%	85.3%	69.4%	55.4%	68.7%	65.8%	75%	46.7%
OC(c1cccc(C(F)(F)F)c1)c1cnccc1NC1CCCCC1 (stereo not given)	60.9%	82.9%	90.2%	87.4%	82.8%	45.4%	82.4%	75.8%	73.7%	-39.9% (active)
CC(Sc1nc2sc3c(c2c(=O)n1-c1ccc(Cl)cc1)CCCC3)C(=O)Nc1nc(-c2ccc(Br)cc2)cs1 (stereo not given)	95.3%	94.3%	95.8%	91.5%	104%	110%	82.1%	100%	92.6%	110%
Cc1cccc(NC(=O)Nc2ccc(-c3ccc4c(c3)NC(=O)/C4=C\c3ccc[nH]3)cc2)c1	61.6%	85.5%	89.8%	89.8%	26.3%	127%	85.3%	83.6%	103%	96.3%
CC(C)(C)[Si](C)(C)OC1[C@@H](O[Si](C)(C)C(C)(C)C)[C@@H](CNC(=O)NC(=O)CCl)O[C@H]1n1cnc2c(NC(=O)Nc3ccccc3)ncnc21 (stereo not given in full)	-93.3% (active)	-93.8% (active)	120%	-95.5% (active)	11.9%	-74% (active)	-61.9% (active)	1.49% (active)	-93.8% (active)	-18.3% (active)
CCCCCN1C=C/C(=C\C(=O)N(C)c2ccc(Oc3ccccc3)cc2)c2ccccc21	68.4%	79.1%	89.8%	87.4%	92%	47.7%	61.1%	82.3%	89.7%	81.6%
N#C/C(=C\c1cccc(C#N)c1)c1ccccc1	101%	105%	104%	92.9%	104%	120%	95.6%	88.8%	105%	104%
C=C(C)[C@@H]1CC[C@]2(C(=O)N3CCN(C)CC3)CC[C@]3(C)[C@H](CC[C@@H]4[C@@]5(C)C/C(=C/c6cccnc6)C(=O)C(C)(C)[C@@H]5CC[C@]43C)[C@@H]12	78.5%	72.7%	107%	88.4%	44.3%	52.8%	59%	49.4%	75.7%	65%
Cc1cc2cc3ccc(N(C)C)cc3nc2cc1N	-25.6% (active)	-28.4% (active)	-5.9% (active)	-39.1% (active)	-70.9% (active)	-4.62% (active)	-49.9% (active)	-18.7% (active)	8.26% (active)	-67.7% (active)
N#Cc1c(-c2cccc([N+](=O)[O-])c2)nc(SCC(=O)c2ccc(Cl)cc2)[nH]c1=O	98.5%	97.6%	96.8%	87.4%	108%	94.3%	88.8%	101%	96.7%	103%
CN(C)c1ccc(Nc2c3ccccc3nc3cc(NC(=O)CCN4CCCC4)ccc23)cc1	-42.5% (active)	-1.19% (active)	-14.6% (active)	-8.55% (active)	-65.5% (active)	-9.52% (active)	-32.8% (active)	-33.5% (active)	-54% (active)	-27.3% (active)
CCOC(=O)c1ccc2c(c1)ncn2-c1ccc(NC(=O)Nc2cccc(C)c2)cc1	78.5%	93.8%	87.9%	81.8%	102%	117%	61.3%	103%	79.2%	74.3%
COc1cc2cc(Oc3cccc(NC(=O)Nc4cc(C(F)(F)F)cc(C(F)(F)F)c4)c3)c(C)nc2cc1OC	2.28% (active)	-10.2% (active)	14.9%	-54.1% (active)	7% (active)	-25.4% (active)	-33.4% (active)	5.93% (active)	-16.6% (active)	-81.2% (active)
Oc1cccc(CCc2ccc(Oc3cc(CCc4cccc(O)c4)cc(O)c3O)cc2)c1	89%	84.4%	81.8%	92.5%	66.4%	53.5%	-8.62% (active)	83%	92.8%	111%
COc1ccc(C(=O)c2nc3ccccc3n2CC(=O)c2ccc(F)cc2)cc1	88.4%	102%	99.8%	91.4%	108%	95.5%	35.6%	98.2%	87.3%	131%
Cc1cnc(C(=O)Nc2nc3ccc(S(=O)(=O)Nc4ccc(C5(C(F)(F)F)CC5)cc4)cc3[nH]2)cn1	33.9%	13.2%	33.9%	21.1%	0.982% (active)	32.8%	16%	23.7%	26.2%	-1.76% (active)
O=C1Nc2ccccc2/C1=C\c1c(-c2ccc(F)cc2)nc2ccccn12	49.1%	79.2%	83%	72.4%	82.6%	79.3%	42.6%	89%	82.1%	76.6%

Source: PubChem BioAssay (NCI)
